AMA1-RON2 inh – inhibitors of Plasmodium falciparum AMA1-RON2 interaction. AlphaScreen AMA1-biotinylated RON2 peptide binding. Potency, µM (top dose mostly 58.2 µM), most hits filed as inhibitors. 360,000 tested, 0.2% active; further: nearly all actives have a fitted effect of over 45% in size
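AMA1 (3D7) with his tag at 25 nM final met compounds first, then biotinylated RON2 peptide at 25 nM; detection used donor plus acceptor beads, 10 µg/mL apiece, read by AlphaScreen after 30 min at room temperature.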
Shiga inhibitor – inhibitors of Shiga toxin in Vero cells. inhibition, % at 38.7 µM. Vero cells, Shiga toxin protein synthesis inhibition reporter. 290,000 tested, 9.2% active; in the data active means inhibition mostly above about 28%, no sharp cut-off; inactive means mostly below about 43%
SARS PLpro yeast – blocks SARS-CoV papain-like protease in a yeast assay | S. cerevisiae expressing SARS-CoV PLpro, growth rescue | Potency, µM (doses to about 32.9 µM), usual class: activators | AID 485353 | 330,000 tested, 0.19% active; calls by dose curve; further: nearly all actives have a fitted effect of over 55% in size
Pf growth 96h – P. falciparum growth inhibition at 96 hour, primary screen for plastid delayed-death inhibitors. P. falciparum luciferase reporter growth, 96 h. Potency, µM (top dose mostly 28.7 µM), usual class: inhibitors. 320,000 tested, 6.9% active
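Luminescence readout: decreased luciferase signal marks inhibited growth of reporter-expressing P. falciparum in infected red cells (2% hematocrit, 0.05% parasitemia final), exposed to compound two generations (96 h, 37 C, 5% CO2).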
Pf growth 48h – P. falciparum growth inhibition at 48 hours (one generation); 310,000 tested, 5.9% active; P. falciparum luciferase growth in erythrocytes, 48 h; Potency, µM (series often up to 28.7 µM), actives largely listed as inhibitors
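Parasite viability was followed by luminescence of a genomically integrated firefly luciferase. Cultures held 0.1% parasitemia at 2% hematocrit (final), incubated under 5% CO2 at 37 C.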
CHX counter – affects cycloheximide protein synthesis inhibition readout, counter-screen. cell reporter, cycloheximide protein synthesis inhibition counterscreen. max response, %. 300,000 tested, 12% active; in the data active means max response mostly above about 13%, no sharp cut-off; inactive means mostly below about 14%; further: read at 38.3 µM for the half of the compounds with a filed dose
A number is an active result; 0 = inactive; ? = inconclusive; - = not tested or not shown; + = active, no number; [ ] = dose if it differs, or a comment. Rows were chosen to be rich in hits. Some 19% of all compounds tested hit in one or more screens of this group. Unless noted, the call rests on the fitted dose curve; in most records, active means well fitted curve in the direction sought with a large enough effect; inconclusive means small, poorly fitted or top-dose-only effect, or another doubt; inactive means no such curve, though single readings can be large; an effect the other way counts as inactive or inconclusive.

SMILES | AMA1-RON2 inh | Shiga inhibitor | SARS PLpro yeast | Pf growth 96h | Pf growth 48h | CHX counter
c1ccc(COc2cccc(CNCc3cccs3)c2)cc1 | 0 | 0 | 0 | ? | 0 | 23.6
Cc1csc(NC(=O)c2ccc(C(=O)Nc3nc(C)cs3)cc2)n1 | - | 0 | 0 | ? | ? | 0
CN(C)c1ccc(/C=C(/C#N)C(=O)NCc2ccccc2)o1 | 0 | 0 | 0 | 0 | 0 | 59
Cc1ccc(NC(=O)CN2CCC(NC(=O)C3CCCCC3)CC2)c(Br)c1 | 0 | 0 | 0 | 12µM | 0 | 0
Clc1ccc(CN=C(Nc2ccccc2)NC2CCCCC2)cc1 | 0 | 0 | 0 | 9.3µM | 9.3µM | 0
O=C(CSc1ccccc1F)NC(=O)c1ccccc1Br | 0 | - | 0 | - | - | -
CCOc1cc(C2NN=C(c3ccccc3)S2)ccc1OCc1ccccc1Cl (stereo unspecified) | 0 | 66 | 0 | 0 | 0 | 45
CS(=O)(=O)c1ccc2nc(NC(=O)c3ccccc3Br)sc2c1 | 0 | 70 | 0 | 0 | 0 | 37
N#Cc1c2ccc(O)cc2n2ccccc12 | 0 | 0 | 0 | 0 | 0 | 27
Cc1ccc(C)c(Cn2c(C)nc3c(sc(=S)n3-c3ccccc3)c2=O)c1 | 0 | 0 | 0 | 0 | 0 | 0
CCOC(=O)NC1(C(F)(F)F)C(=O)N(Cc2ccccc2)C2=C1C(=O)CC(C)(C)C2 (stereo unspecified) | 0 | 0 | 0 | ? | 0 | 0
NC(=NCCc1ccccc1)NS(=O)(=O)c1cccs1 | 0 | 0 | 0 | 0 | 0 | 0
CCOC(=O)N1CCN(S(=O)(=O)c2c(C)nc3scc(C)n3c2=O)CC1 | 0 | 0 | 0 | 0 | ? | 0
Cc1ccc(S(=O)(=O)N2CCCC2)cc1C(=O)NCCOc1ccccc1 | 0 | - | 0 | 0 | ? | -
CCOC(=O)CC1C(=O)NCCN1C(=O)c1cc2c(=O)n3ccccc3nc2s1 (stereo unspecified) | - | 0 | 0 | 10µM | - | 0
Cc1cccc(C)c1NC(=O)CNC(=O)CNC(=O)c1ccc2c(c1)OCO2 | 0 | - | 0 | 0 | 0 | -
COCCn1c(C)cc(C(=O)CSc2nc(C)c(C)c(C)n2)c1C | 0 | 0 | 0 | ? | 0 | 0
COC(=O)C1=C(c2ccc(OC(F)(F)F)cc2)C[C@@H]2CC[C@H]1N2C(=O)NCCOc1ccccc1Cl | 0 | - | 0 | ? | 10µM | -
CC(C)CN1C(=S)SC(C)(C)C1n1oc(=O)n(-c2ccc(Cl)cc2)c1=O (stereo unspecified) | 0 | 0 | 0 | ? | - | 0
COC(=O)c1cc(CN2CCN(c3ccccc3)CC2)ccc1O | 0 | - | 0 | ? | 0 | 0
CC(C)(C)C(=O)NC(=S)Nc1ccccc1F | 0 | 0 | ? | 0 | 0 | 26
Cc1cccc(NC(=O)CN2CCC(NC(=O)C3CCCCC3)CC2)c1C | 0 | 0 | 0 | 4.1µM | 0 | 0
Cc1ccc(N(C)S(=O)(=O)c2cccc(C(=O)NCC(c3cccs3)N3CCOCC3)c2)cc1 (stereo unspecified) | 0 | - | 0 | ? | 11.7µM | -
COCCN(C(=S)Nc1ccc(C)cc1C)C(C)c1ccco1 (stereo unspecified) | 0 | 0 | 0 | 0 | ? | 19
CCOc1cc(C2NN=C(c3ccccc3)S2)ccc1OCc1ccc(F)cc1 (stereo unspecified) | 0 | 112 | 0 | - | 0 | 43
SMILES | AMA1-RON2 inh | Shiga inhibitor | SARS PLpro yeast | Pf growth 96h | Pf growth 48h | CHX counter
N#CCCN(C(=O)COC(=O)COc1ccc(Cl)cc1)c1ccccc1 | 0 | 0 | 0 | 0 | 0 | 0
COc1ccc(C(=O)Nc2sc3c(c2C(=O)NCc2ccco2)CCCC3)cc1OC | 0 | 0 | 0 | 3.3µM | - | 0
CCN1CCN(Cc2ccc(NC(=O)Nc3cccs3)cc2)CC1 | 0 | 39.7 | ? | 0 | 0 | 40.9
Oc1ccc(N=Nc2ccccc2)cc1 | 0 | 73 | 0 | 0 | 0 | 36
Cc1ccc(S(=O)(=O)Nc2ccc(Cl)cc2C(=O)c2ccc(F)cc2)cc1 | 0[2.32 µM] | 0 | 0 | ? | 0 | 0
COc1ccccc1C1CCCN1Cc1nc(-c2cc3c(cc2Cl)OCO3)oc1C (stereo unspecified) | 0 | 0 | 0 | 0 | 9.3µM | 0
C=CCNCCCCOc1c(Cl)cc(C)cc1Br | 0 | 0 | 0 | 0 | 9.28µM | 0
C=CCN(CC=C)C(=S)NC(=O)c1ccc(OC)c(Br)c1 | 0 | 0 | 0 | 15µM | 10µM | 0
CN(C)CCN(C(=O)/C=C/c1cccs1)c1nc2ccc(F)cc2s1 | 0 | 0 | 0 | 10µM | 0 | 0
CCOC(=O)c1csc(-c2ccc(OC)c(OC)c2)n1 | 0 | 0 | 0 | 0 | ? | 0
O=C(COC(=O)c1ccc(Cl)c(S(=O)(=O)N2CCCCC2)c1)NCC1CCCO1 (stereo unspecified) | 0 | 0 | 0 | 0 | 0 | 0
C=CCSc1nnc2c(n1)OC=Nc1ccccc1-2 | 0 | 0 | 0 | 0 | 0 | 0
COc1cc(C(=O)/C=C/c2cccnc2)c([N+](=O)[O-])cc1OC | 0 | - | 0 | ? | 2.9µM | -
CCCCC(C)/C=C(C)/C=C(\C)C(=O)NC1=CC(O)(/C=C/C=C/C=C/C(=O)NC2=C(O)CCC2=O)C2OC2C1=O (stereo unspecified) | - | 0 | - | - | - | 0
COC(=O)C1=C(c2ccc(OC)c(OC)c2)C[C@@H]2CC[C@H]1N2C(=O)NCc1cccc2ccccc12 | 0 | - | 0 | 0.233µM | 0.522µM | -
Cc1ccc(/C=N/Nc2ncc(Cl)cc2Cl)s1 | 0 | 0 | 0 | ? | - | 34
Cc1cccnc1CCNC(=O)c1ccc(OC2CCN(Cc3ccccn3)CC2)cc1 | 0 | 0 | 0 | 0 | 0 | 18
CCOc1cc(-c2cn(S(=O)(=O)c3cccc4nsnc34)nc2N)cc(OCC)c1OCC | 0 | 0 | 0 | ? | - | 0
CCOC(=O)[C@@H]1[C@H]2COc3ccccc3[C@H]2N2C(=O)N(c3ccc(C(F)(F)F)cc3)C(=O)[C@]12C | 0 | 0 | 0 | 5.22µM | 10.4µM | 0
O=S1(=O)c2ccc(Br)cc2N2CCC[C@@H]2CN1Cc1ccccc1 | 0 | - | 0 | - | - | -
c1ccc(OCCOc2ccccc2-c2nnco2)cc1 | 0 | 136 | 0 | 5.2µM | 0 | 15
O=C(c1cccc(OC2CCN(Cc3ccc(F)cc3)CC2)c1)N1CCCC1 | 0 | 0 | 0 | 0 | 0 | 0
CCOC(=O)c1c(NC(=O)c2ccoc2C)sc(C(=O)N(C)C)c1C | 0 | 0 | 0 | 10µM | - | 0
CCCc1nnc2n1N=C(c1ccc(-c3cc(Cl)ccc3Cl)o1)CS2 | - | + | 0 | 0 | 0 | 21
COc1ccc(/C=N/N2C(=O)c3ccccc3C2=O)cc1 | 0 | 33 | 0 | 0 | 0 | 0
Cc1ccc(CSc2nc3ccccc3c(=O)n2Cc2ccco2)cc1 | 0 | 63 | 0 | 9.3µM | 13µM | 0
CC(C)(C)OC(=O)N1CCC(C(=O)Nc2cccc(C(=O)NCc3ccccc3)c2)CC1 | 0 | - | - | - | - | -
CCOc1ccc(C2=NNC(c3cccs3)=Nc3ccc(OC)cc32)cc1 | ? | 85 | 0 | 0 | 12µM | 35

Screens deposited in PubChem BioAssay by National Center for Advancing Translational Sciences (NCATS).
